The structures appear in SMILES notation. Values joined by “and” are separate entries in the source; they are usually repeats but may differ in a detail not shown here. Identical values can stand only once.

In the first experiment the target is T1, Serine/threonine-protein kinase Sgk1 (Homo sapiens) (UniProt O00141).
T1 sequence (whole entry): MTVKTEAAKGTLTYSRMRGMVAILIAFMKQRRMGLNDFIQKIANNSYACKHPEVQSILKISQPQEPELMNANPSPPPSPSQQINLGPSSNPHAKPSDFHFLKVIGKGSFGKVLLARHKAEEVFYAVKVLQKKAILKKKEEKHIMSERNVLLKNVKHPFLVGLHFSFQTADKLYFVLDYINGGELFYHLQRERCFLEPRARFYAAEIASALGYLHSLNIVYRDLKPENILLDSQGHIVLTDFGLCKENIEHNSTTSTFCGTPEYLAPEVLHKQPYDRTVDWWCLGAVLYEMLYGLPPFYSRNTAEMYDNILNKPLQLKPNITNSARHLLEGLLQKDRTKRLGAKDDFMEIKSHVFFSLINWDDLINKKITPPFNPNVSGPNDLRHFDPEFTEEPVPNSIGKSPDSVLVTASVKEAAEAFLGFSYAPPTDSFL
Conditions: at 0.1 µM.
A word on the inhibition: it is the change of the read-out against control, counted positive when it falls. Turning to `c1cnn2ncc(-c3ccnc(NCCCN4CCOCC4)n3)c2c1`, the inhibition worked out at 1.8%.

Regarding `FC(F)(F)CNc1nccc(-c2cnn3ncccc23)n1`, the inhibition was found to be 1.25%.

In the case of `CCS(=O)(=O)c1ccc(OC)c(Nc2ncc(-c3cccc(F)c3)o2)c1`, the inhibition worked out at 2.66%.

For the molecule `COc1ccc(Nc2ncc(-c3ccccc3)o2)cc1OC`, the inhibition was found to be 1.25%.

With `Cc1nnc(-c2cccc(-c3ccc(C(=O)NCC4CC4)cc3)c2)o1`, the inhibition was 4.47%.

For `COc1cc(N2CCN(C(C)C)CC2)ccc1Nc1nc(Nc2cccc3ncccc23)c2cc[nH]c2n1`, the inhibition was found to be 1.18%.

For `Cn1c(-c2nonc2N)nc2cnccc21`, the inhibition is 3.35%.

Take `CC1=C(C(=O)Nc2ccc3[nH]nc(C)c3c2)C(c2ccc(C(F)(F)F)cc2)CC(=O)N1` (configuration not stated): the inhibition stood at 2.07%.

For `CN1CCC(n2cnc(-c3ccc(F)cc3)c2-c2ccnc(NCCO)n2)CC1`, the inhibition was 3.61%.

For `COc1cc(Nc2ncc(-c3ccccc3)o2)cc(OC)c1`, the inhibition was found to be 3.1%.

In the case of `CC1=C(C(=O)Nc2ccc3[nH]ncc3c2)C(c2ccc(F)cc2)N=C(c2ccc(C(F)(F)F)nc2)N1` (configuration not stated), the inhibition was 1.43%.

Take `Cc1ccc(-c2cc3c(NC(=O)C4CC4)ncnc3o2)cc1`: the inhibition stood at 2.2%.

For `O=C1Nc2ccccc2/C1=C1\CCc2cc(O)ccc21`, the inhibition was determined as 6.47%.

For `CN(C)CCNC(=O)Nc1ccc(N(C)c2ccnc(Nc3ccc(CS(C)(=O)=O)cc3)n2)cc1`, the inhibition stood at 3.14%.

In the case of `CS(=O)(=O)CCNCc1ccoc1-c1ccc2ncnc(Nc3ccc(OCc4ccccc4)cc3)c2c1`, the inhibition came to 2.02%.

Consider `CS(=O)(=O)Nc1ccc(-c2ccc3c(NC(=O)C4CC4)n[nH]c3c2)cc1`, for which the inhibition is 3.96%.

For `O=C(Nc1n[nH]c2nnc(-c3cccnc3)cc12)C1CC1`, the inhibition turned out to be 0.71%.

Consider `CC1(C)CC(n2cnc(-c3ccc(F)cc3)c2-c2ccnc(N)n2)CC(C)(C)N1`, for which the inhibition stood at 1.68%.

For `CNC(=O)c1ncccc1Nc1nc(Nc2cc3c(cc2OC)CCCN3C(=O)CN(C)C)nc2[nH]ccc12`, the inhibition turned out to be 2.04%.

As for `COc1cccc(-n2ncc3c(N/N=C/c4ccc(C(=O)NCCN(C)C)cc4)ncnc32)c1`, the inhibition was determined as 8.85%.

In the case of `Cc1c2ccc(N(C)c3ccnc(Nc4cccc(S(N)(=O)=O)c4)n3)cc2nn1C`, the inhibition came to 3.85%.

Take `OCCCNc1nccc(-c2c(-c3ccc(F)cc3)nn3cc(C(F)(F)F)ccc23)n1`: the inhibition turned out to be 2.5%.

For the molecule `COc1cccc(Nc2nccc(-c3cnn4ncccc34)n2)c1`, the inhibition turned out to be 1.84%.

In the case of `O=C(O[C@H]1CN[C@H](C#Cc2cc3ncnc(Nc4ccc(OCc5cccc(F)c5)c(Cl)c4)c3s2)C1)N1CCOCC1`, the inhibition came out at 3.69%.

On to `NS(=O)(=O)c1ccc(N/N=C2\C(=O)Nc3ccc(C(=O)NCc4ccncc4)cc32)cc1`, for which the inhibition came to 3.41%.

Consider `CS(=O)(=O)CCNCc1ccc(-c2ccc3ncnc(Nc4ccc(OCc5ccccc5)cc4)c3c2)o1`, for which the inhibition was 5.01%.

As to `CCOc1ccc2c(-c3ccnc(Nc4cc(OC)cc(C(F)(F)F)c4)n3)cnn2n1`, the inhibition is -0.01%.

Turning to `Nc1nonc1-c1nc2cnccc2n1C1CC1`, the inhibition was 2.58% and 2.55%.

`CCN1CCC(C(=O)Nc2n[nH]c3nnc(-c4cccc(F)c4F)cc23)CC1`: the inhibition is 0.58%.

As to `CS(=O)(=O)CCNCc1ccc(-c2ccc3ncnc(Nc4ccc(OCc5cccc(C(F)(F)F)c5)cc4)c3c2)o1`, the inhibition came to 2.43%.

As to `Nc1nccc(-c2c(-c3ccc(F)cc3)ncn2C2CCNCC2)n1`, the inhibition is 0.06% and 1.23%.

For another experiment, the target named is T1, Serine/threonine-protein kinase Sgk1 (Homo sapiens). Conditions: at 1 µM.
Take `c1cnn2ncc(-c3ccnc(NCCCN4CCOCC4)n3)c2c1`: the inhibition stood at 3.79%.

Regarding `FC(F)(F)CNc1nccc(-c2cnn3ncccc23)n1`, the inhibition was determined as 1.46%.

For `CCS(=O)(=O)c1ccc(OC)c(Nc2ncc(-c3cccc(F)c3)o2)c1`, the inhibition was determined as 4%.

Regarding `COc1ccc(Nc2ncc(-c3ccccc3)o2)cc1OC`, the inhibition is 9.75%.

Turning to `Cc1nnc(-c2cccc(-c3ccc(C(=O)NCC4CC4)cc3)c2)o1`, the inhibition was 10.8%.

For the molecule `COc1cc(N2CCN(C(C)C)CC2)ccc1Nc1nc(Nc2cccc3ncccc23)c2cc[nH]c2n1`, the inhibition was -0.91%.

Take `Cn1c(-c2nonc2N)nc2cnccc21`: the inhibition came out at 6.24%.

Take `CC1=C(C(=O)Nc2ccc3[nH]nc(C)c3c2)C(c2ccc(C(F)(F)F)cc2)CC(=O)N1` (configuration not stated): the inhibition is 7.21%.

As to `CN1CCC(n2cnc(-c3ccc(F)cc3)c2-c2ccnc(NCCO)n2)CC1`, the inhibition came to 6.71%.

For `COc1cc(Nc2ncc(-c3ccccc3)o2)cc(OC)c1`, the inhibition was 4.7%.

As for `CC1=C(C(=O)Nc2ccc3[nH]ncc3c2)C(c2ccc(F)cc2)N=C(c2ccc(C(F)(F)F)nc2)N1` (configuration not stated), the inhibition worked out at 2.75%.

On to `Cc1ccc(-c2cc3c(NC(=O)C4CC4)ncnc3o2)cc1`, for which the inhibition came to 3%.

Turning to `O=C1Nc2ccccc2/C1=C1\CCc2cc(O)ccc21`, the inhibition is 19.2%.

In the case of `CN(C)CCNC(=O)Nc1ccc(N(C)c2ccnc(Nc3ccc(CS(C)(=O)=O)cc3)n2)cc1`, the inhibition was determined as 3.11%.

As to `CS(=O)(=O)CCNCc1ccoc1-c1ccc2ncnc(Nc3ccc(OCc4ccccc4)cc3)c2c1`, the inhibition turned out to be 1.39%.

Regarding `CS(=O)(=O)Nc1ccc(-c2ccc3c(NC(=O)C4CC4)n[nH]c3c2)cc1`, the inhibition was 2.95%.

Regarding `O=C(Nc1n[nH]c2nnc(-c3cccnc3)cc12)C1CC1`, the inhibition is -0.17%.

In the case of `CC1(C)CC(n2cnc(-c3ccc(F)cc3)c2-c2ccnc(N)n2)CC(C)(C)N1`, the inhibition stood at 5.28%.

`CNC(=O)c1ncccc1Nc1nc(Nc2cc3c(cc2OC)CCCN3C(=O)CN(C)C)nc2[nH]ccc12`: the inhibition came to 2.57%.

As for `COc1cccc(-n2ncc3c(N/N=C/c4ccc(C(=O)NCCN(C)C)cc4)ncnc32)c1`, the inhibition is 47.9%.

As to `Cc1c2ccc(N(C)c3ccnc(Nc4cccc(S(N)(=O)=O)c4)n3)cc2nn1C`, the inhibition was found to be 4.14%.

For `OCCCNc1nccc(-c2c(-c3ccc(F)cc3)nn3cc(C(F)(F)F)ccc23)n1`, the inhibition was found to be 1.43%.

For the molecule `COc1cccc(Nc2nccc(-c3cnn4ncccc34)n2)c1`, the inhibition came out at 9.81%.

In the case of `O=C(O[C@H]1CN[C@H](C#Cc2cc3ncnc(Nc4ccc(OCc5cccc(F)c5)c(Cl)c4)c3s2)C1)N1CCOCC1`, the inhibition was 4.68%.

For the molecule `NS(=O)(=O)c1ccc(N/N=C2\C(=O)Nc3ccc(C(=O)NCc4ccncc4)cc32)cc1`, the inhibition is 12.9%.

With `CS(=O)(=O)CCNCc1ccc(-c2ccc3ncnc(Nc4ccc(OCc5ccccc5)cc4)c3c2)o1`, the inhibition was 2.28%.

For `CCOc1ccc2c(-c3ccnc(Nc4cc(OC)cc(C(F)(F)F)c4)n3)cnn2n1`, the inhibition came to 1.56%.

In the case of `Nc1nonc1-c1nc2cnccc2n1C1CC1`, the inhibition was 12.5% and 16.1%.

In the case of `CCN1CCC(C(=O)Nc2n[nH]c3nnc(-c4cccc(F)c4F)cc23)CC1`, the inhibition came to 1.25%.

Turning to `CS(=O)(=O)CCNCc1ccc(-c2ccc3ncnc(Nc4ccc(OCc5cccc(C(F)(F)F)c5)cc4)c3c2)o1`, the inhibition is 1.63%.

Consider `Nc1nccc(-c2c(-c3ccc(F)cc3)ncn2C2CCNCC2)n1`, for which the inhibition is 2.06% and 1.69%.

The values are drawn from ChEMBL document CHEMBL1961873, “Compounds: GSK PKIS; Assays: Nanosyn kinase panel” (2012).
